This is an account of results in PubChem BioAssay (NCATS).

Results filed as inconclusive are left out. Entries that show only a call come without a potency. Unmarked numbers belong to inactive results. Active and inactive are the calls of the source. The call rests on the fitted dose curve; in most records, active means well fitted cell-killing curve with a large enough effect; inconclusive means small, poorly fitted or top-dose-only effect, or effect the other way; inactive means flat fitted curve, though single readings scatter.

One assay deals with CASKI. The assay can be described thus: Primary qHTS to identify gynecologic anti-cancer compounds using libraries of approved drugs and bioactive compounds (AID 1345084). Further: nearly all actives have a fitted effect of over 55% in size. To be noted: Gynecologic cancer cell panel viability, ATPlite luminescence, 48 h; series mostly up to 57.5 µM. The essentials:
(§1)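 Cells, 1,000 per well, plated 16 h, then exposed 48 h at 37 C to compounds. Viability by ATPlite luminescence after 15 min at room temperature.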
On the technique in general: In qHTS, concentration-response curves come from the screen itself.
For the compound `CCC/C=C/C=C/C1CC(O)C2(O)C(=O)OCC12` (stereo unspecified), the Potency result was “inactive”. Consider `C[C@H]1CC[C@@]2(OC1)O[C@H]1CC3[C@@H]4CC[C@@H]5C[C@@H](O[C@@H]6O[C@H](CO)[C@@H](O[C@@H]7O[C@H](CO[C@@H]8OC[C@@H](O)[C@H](O)[C@H]8O)[C@@H](O[C@@H]8O[C@H](CO)[C@H](O)[C@H](O)[C@H]8O)[C@H](O)[C@H]7O)[C@H](O)[C@H]6O)CC[C@]5(C)C4CC[C@]3(C)[C@H]1[C@@H]2C` (stereo partly specified), for which the activity change, negative = cytotoxicity is -0.139% [at 11.6 µM]. For the compound `CC(C)(C)c1ccc(C(=O)Nc2cc(Cl)c(Br)cc2C(=O)O)cc1`, the Potency entry was “inactive”. The same measure, in the same setting: then `C=C1CCC2C(C)(C)CCCC2(C)C1CC/C(C)=C\CO` (stereo unspecified), with “inactive”; and `CCCCCc1ccc(/C=C/C(=O)Nc2cc(Cl)ccc2C(=O)O)cc1`, with “inactive”. Still for that read-out and setting: in the case of `O=C(N[C@H](Cc1cscn1)C(=O)N[C@@H](CC1CCCCC1)[C@@H](O)[C@@H](O)C1CC1)c1nc2ccccc2[nH]1` it was “inactive”; in that of `O=C(Nc1nnc(-c2ccc3c(c2)OCCO3)o1)C1CCCCC1`, “inactive”.

For a further assay, the system named is Es-2. Described as above. The settings on record: Gynecologic cancer cell panel viability, ATPlite luminescence, 48 h; series mostly up to 57.5 µM. The essentials:
as §1
For `CCNC1(C(N)=O)CN(c2nc(C)nc3c(-c4ccc(Cl)cc4)c(-c4ccccc4Cl)nn23)C1`, the Potency entry is “inactive”. Same read-out and setting: then `O=C([C@@H]1CCCN(c2ccc3[nH]c(C4(n5cc(Cl)cn5)CC4)nc3n2)C1)N1CCCC1`, with “inactive”; and `Cn1ccc(NC(=O)c2cc(Oc3ccc(C(=O)N4CCC4)c(F)c3)c3c(c2)OC(C)(C)C3)n1`, with “inactive”. The same measure, in the same setting: then `CC1(CO)CC2C(O)C3=C(CC(C)(O)C2C1)C(=O)OC3` (stereo unspecified), with “inactive”; and `C[C@@H]1O[C@@H](O[C@H]2[C@@H]3C=CO[C@@H](O[C@@H]4O[C@H](CO)[C@@H](O)[C@H](O)[C@H]4O)[C@@H]3[C@@]3(CO)O[C@@H]23)[C@H](O)[C@H](OC(=O)/C=C/c2ccccc2)[C@H]1O`, with “inactive”; and `CC(=O)O[C@@H]1CC2C(/C=C(\C)C(=O)[C@@]3(O)C[C@@H](C)[C@H](OC(=O)c4ccccc4)C3/C=C/1C)C2(C)C` (stereo partly specified), with “inactive”.

As to `COCCCNC(=O)c1ccc(Cn2c(=O)c3ccccc3n(Cc3ccc(C(C)C)cc3)c2=O)cc1`, the Potency entry is “inactive”. In the case of `Cc1ccc(C(C)C)c(O[C@@H]2O[C@H](CO)[C@@H](O)[C@H](O)[C@H]2O)c1`, the Potency entry is “inactive”.

As to `O=C(Nc1ccccc1)N1CCC(Cc2cnc3ccccc3c2)CC1`, the Potency result was “inactive”. In the case of `CN(C)CCOc1cc(NS(=O)(=O)c2c(Cl)cc(C(F)(F)F)cc2Cl)ccc1Cl`, the Potency entry is “inactive”. As for `COc1ccc(NC(=O)C2C[C@H](C)CC[C@H]2C(C)C)cc1` (stereo partly specified), the Potency entry was “inactive”.

Take `Cc1noc(-c2ccc(-c3ccc(CC(=O)O)cc3)cc2)c1NC(=O)O[C@H](C)c1ccccc1Cl`: the Potency entry is “inactive”.

For `Cc1cccc(N2CCN(C(=O)c3cc(S(=O)(=O)N(C)C)ccc3N3CCCC3)CC2)c1C`, the Potency result was “inactive”. As for `C[C@]12CC[C@@H]3c4ccc(O)c(O)c4CC[C@H]3[C@@H]1CCC2=O`, the Potency result was “inactive”.

With `O=C(Nc1ccccc1)c1ccc(Nc2nnc(-c3ccc(O)cc3)c3ccccc23)cc1`, the Potency result is “inactive”. Consider `CC1(NC(=O)c2ccc(C#Cc3cccc(F)c3)cn2)COC1`, for which the Potency result was “inactive”. Regarding `COc1ccc(S(=O)(=O)N2CCC[C@H]2C(=O)Nc2cc(C)cc(C)c2)cc1`, the Potency entry is “inactive”. In the case of `COc1cc(C2OC(c3ccc(OC)c(OC)c3)C(C)C2C)ccc1O` (stereo unspecified), the Potency entry is “inactive”.

In the case of `C#CCCCn1cc(-c2cccc3c2N[C@H](C)CC(=O)N3)cn1`, the Potency entry was “inactive”. As to `CC(=O)O[C@@H]1[C@@H](O)[C@H](O[C@@H]2[C@@H](O)[C@@H](O)[C@H](O[C@H]3[C@H](O[C@H]4[C@H](O[C@H]5CC[C@@]6(C)C(CC[C@]7(C)C6CC=C6[C@@H]8CC(C)(C)CC[C@]8(C(=O)O)CC[C@]67C)[C@]5(C)CO)O[C@H](CO)[C@@H](O)[C@@H]4O)OC[C@@H](O)[C@@H]3O)O[C@H]2C)OC[C@H]1O` (stereo partly specified), the activity change, negative = cytotoxicity is -1.31% [at 11.6 µM].

In the case of `CCC/C=C/C(=O)O[C@H]1CC(C)(C)CC2[C@@]13[C@H](O)C[C@]1(C)[C@@]2(CCC2[C@@]4(C)CC[C@H](O[C@@H]5O[C@H](C(=O)O)[C@@H](O)[C@H](O[C@@H]6O[C@H](CO)[C@H](O)[C@H](O)[C@H]6O[C@@H]6O[C@@H](C)[C@H](O)[C@@H](O)[C@H]6O[C@@H]6OC[C@](O)(CO)[C@H]6O)[C@H]5O[C@@H]5O[C@H](CO)[C@H](O)[C@H](O)[C@H]5O)C(C)(C)C4CC[C@]21C)O[C@H]3O` (stereo partly specified), the activity change, negative = cytotoxicity is 3.48% [at 6.55 µM]. As to `Cc1ccc(-c2ncc[nH]2)cc1NC(=O)c1ccc(OCc2ccccn2)cc1`, the Potency entry is “inactive”. `COc1cc(CCc2ccc(OCC=C(C)C)cc2)cc(OC)c1OC`: the Potency result is “inactive”. Still for that read-out and setting: then `CNC(=O)COC(=O)N1CCC(CCc2ccc(Cl)cc2)CC1`, with “inactive”; and `COC1C=C(C)C(O)(CO)C2(C)CCCC(C)(C)C12` (stereo unspecified), with “inactive”; and `O=C(O)c1ccc(S(=O)(=O)N(Cc2ccc(OC(F)(F)F)cc2)c2ncc(C(F)(F)F)cc2Cl)cc1`, with “inactive”. As for `C=C(C)C(=O)O[C@H]1[C@H]2C(=C)C(=O)O[C@@H]2/C=C(\CO)CC/C=C(/C=O)[C@@H]1O`, the Potency result is “inactive”. The same measure, in the same setting: then `C=C[C@]1(C)C[C@H](O)[C@H]2C(=C)C(=O)O[C@@H]2[C@H]1C(=C)CO`, with “inactive”.

With `COC(=O)c1ccnc(-c2cc(C(=O)Nc3ccc(C4(N)CC4)cc3)ccn2)c1`, the Potency result is “inactive”. With `O=C(Nc1ccc2[nH]c(=O)oc2c1)C(=O)N1CCC(Cc2ccc(F)cc2)CC1`, the Potency entry is “inactive”.

For the compound `O=C(Nc1cccnn1)N1CCN(c2nccc(-c3ccc(F)c(F)c3)n2)CC1`, the Potency entry was “inactive”. Take `O=C(Nc1cc(C(F)(F)F)ccc1N1CCCCC1)c1ccncc1`: the Potency entry is “inactive”. Take `CCC/C=C/C=C/C1CC(O)C2(O)C(=O)OCC12` (stereo unspecified): the Potency result is “inactive”. Regarding `C[C@H]1CC[C@@]2(OC1)O[C@H]1CC3[C@@H]4CC[C@@H]5C[C@@H](O[C@@H]6O[C@H](CO)[C@@H](O[C@@H]7O[C@H](CO[C@@H]8OC[C@@H](O)[C@H](O)[C@H]8O)[C@@H](O[C@@H]8O[C@H](CO)[C@H](O)[C@H](O)[C@H]8O)[C@H](O)[C@H]7O)[C@H](O)[C@H]6O)CC[C@]5(C)C4CC[C@]3(C)[C@H]1[C@@H]2C` (stereo partly specified), the activity change, negative = cytotoxicity was -0.634% [at 11.6 µM]. For the compound `CC(C)(C)c1ccc(C(=O)Nc2cc(Cl)c(Br)cc2C(=O)O)cc1`, the Potency entry was “inactive”. As to `C=C1CCC2C(C)(C)CCCC2(C)C1CC/C(C)=C\CO` (stereo unspecified), the Potency entry is “inactive”. As to `CCCCCc1ccc(/C=C/C(=O)Nc2cc(Cl)ccc2C(=O)O)cc1`, the Potency entry is “inactive”. Regarding `O=C(N[C@H](Cc1cscn1)C(=O)N[C@@H](CC1CCCCC1)[C@@H](O)[C@@H](O)C1CC1)c1nc2ccccc2[nH]1`, the Potency result is “inactive”. As for `O=C(Nc1nnc(-c2ccc3c(c2)OCCO3)o1)C1CCCCC1`, the Potency entry was “inactive”.
